# Records with an inconclusive call do not appear. Values without a mark were called inactive. The call rests on the fitted dose curve.
# Test: qHTS assay to identify small molecule agonists of the NFkB signaling pathway - cell viability counter screen (AID 1159515); further: nearly all actives have a fitted effect of over 55% in size
# Conditions: NFkB-bla ME-180 viability, CellTiter-Glo luminescence, 5 h; series mostly up to 61 µM; activity, negative = cytotoxic: at the top concentration
# From the text: National Center for Advancing Translational Sciences [NCATS]
# NIH Chemical Genomics Center [NCGC]
# U.S. Environmental Protection Agency [EPA]
# National Institutes of Environmental Health Sciences [NIEHS]
# National Toxicology Program [NTP]
# U.S. Food and Drug Administration [FDA]
# Transcription factors and their stimulated target gene expression play pivotal roles across many cellular processes including responses to environmental stimuli. Proper regulation of associated pathways is critical to maintain cell health and function. Constitutive activation of transcription factor pathways has been implicated in tumors as it may block cellular functions such as apoptosis and lead to invasion and metastasis. One important transcription factor that stimulates gene expression in response to cytokines, UV radiation, and other stimuli is nuclear factor-kappa B (NFkB). To measure activation of the NFkB pathway, the CellSensor NFkB-bla ME-180 cell line (Life Technologies, Carlsbad, CA) that stably expresses beta-lactamase reporter gene under the regulation of a NF-kB response element was used. This assay allows measurement of the NFkB pathway activity induced by compounds in a ME-180 cell line. This system quantitates NF-kB activity using a FRET-based assay system where beta-lactamase expression disrupts FRET, allowing for fluorescent measurement of activity. This cell line has been used to screen the Tox21 10K compound library and to identify compounds that induce the NFkB pathway activity. The cytotoxicity of the Tox21 compound library against the NFkB-bla ME-180 cell line was tested in parallel by measuring cell viability using the CellTiter-Glo assay in the same wells.
# Tox21 Assay Protocol Summary:
# NFkB-bla ME-180 cells were dispensed at 2,000 cells/6 uL of assay medium per well into black wall/clear-bottom 1536-well plates using a Multidrop Combi (ThermoFisher Scientific, Waltham, MA) dispenser. After the assay plates were incubated at 37 C and 5% CO2 for an overnight, 23 nL of compounds dissolved in DMSO, positive controls or DMSO only was transferred to the assay plate by a Pintool station (Kalypsys, San Diego, CA). The assay plates were incubated at 37 C and 5% CO2 for 5 hr. One uL of LiveBLAzer B/G FRET substrate (Life Technologies) was added using a Flying Reagent Dispenser (Aurora Discovery, San Diego, CA) and the plates were incubated at room temperature for 1.5 hr. Fluorescence intensity (405 nm excitation, 460 nm and 530 nm emissions) was measured using an Envision plate reader (PerkinElmer, Shelton, CT). For cytotoxicity, 3 ul/well of CellTiter-Glo reagent was added into the assay plates using an FRD. After 30 min incubation at room temperature, the luminescence intensity was measured using a ViewLux plate reader (PerkinElmer).
# On the % scale 0 is the no-effect control and ±100 the full control effect.
row,SMILES,"activity, negative = cytotoxic"
1,O=C(OCCCCCOC(=O)c1ccccc1)c1ccccc1,5.15%
2,O=c1[nH][nH]c2ccccc12,-0.569% [at 78.8 µM]
3,Cc1ccc2ccccc2c1[N+](=O)[O-],-0.135%
4,COc1ccc(C(=O)c2ccc(C)cc2)c(O)c1,-2.02% [at 78.8 µM]
5,CCC1=C(C)CN(C(=O)NCCc2ccc(S(=O)(=O)NC(=O)NC3CCC(C)CC3)cc2)C1=O (stereo not given),-30.9%
6,CCC(=O)O[C@]1(C(=O)COC)[C@@H](C)C[C@H]2[C@@H]3CCC4=CC(=O)C=C[C@]4(C)C3(F)[C@@H](O)C[C@@]21C (stereo not given in full),1.91%
7,CC(C)=CCC[C@H](C)CCO,3.73%
8,CCC(CC)C(=O)O,2.24%
9,OCCOc1cccc(OCCO)c1,-0.425%
10,SCCOCCOCCS,-6.18%
11,C=C[Si]1(C)O[Si](C)(C=C)O[Si](C)(C=C)O[Si](C)(C=C)O1 (stereo not given),-14.1%
12,CCCCCCC/C=C/C=O,-3.94%
13,CC(=O)OCC(=O)[C@@]1(O)CC[C@H]2[C@@H]3CCC4=CC(=O)C=C[C@]4(C)[C@@]3(F)[C@@H](O)C[C@@]21C,-6.56%
14,CCCCCC1CCC(=O)O1 (stereo not given),9.04%
15,[O-][n+]1ccc(Cl)cc1,-0.119% [at 78.8 µM]
16,Cc1ccc(NC(=O)c2ccc(CN3CCN(C)CC3)cc2)cc1Nc1nccc(-c2cccnc2)n1,-2.37%
17,Clc1cc(Cl)c2c(c1)N=C1CCCCCN1C2,-0.96%
18,CC(C)(C)NCC(O)COc1ccc(NC(=O)NC2CCCCC2)cc1 (stereo not given),5.35%
19,Nc1ncnc2c1ncn2[C@@H]1O[C@H](CO)[C@@H](O)[C@H]1O,1.14%
20,C/C=C1\[C@H]2C=C(C)C[C@]1(N)c1ccc(=O)[nH]c1C2,-19%

row,SMILES,"activity, negative = cytotoxic"
1,CCOC(C)OCC,-9.64%
2,CC(CN=Cc1ccccc1O)N=Cc1ccccc1O (stereo not given),1.43%
3,COC=O,-3.71% [at 6.95 µM]
4,CC(C)C[C@H](NC(=O)[C@H](Cc1ccccc1)NC(=O)c1cnccn1)B(O)O,-9.67%
5,Nc1ccc(C(=O)Oc2ccccc2)c(O)c1,-10.9%
6,Clc1cccc(C(c2ccc3nc[nH]c3c2)n2ccnc2)c1 (stereo not given),6.52%
7,NC(=O)c1ccccc1C(N)=O,12.4% [at 78.8 µM]
8,Oc1ccc(Oc2ccccc2)cc1,0.135%
9,CC(Cc1ccccc1)(NC(=O)CN)c1ccccc1 (stereo not given),-19.8%
10,CC(CC(C#N)(c1ccccc1)C(C)C)N(C)C (stereo not given),-15.3%
11,CC(C)CCCCCCCOC(=O)c1ccc(C(=O)OCCCCCCCC(C)C)c(C(=O)OCCCCCCCC(C)C)c1,11.4%
12,CS(C)=O,1.29%
13,CCOCCn1c(N2CCCN(C)CC2)nc2ccccc21,3.78%
14,CCOc1ccc(NC(C)=O)cc1N,-15.8% [at 78.8 µM]
15,CC(C)Cc1nccs1,6.73% [at 78.8 µM]
16,COc1ccc(CN(CCN(C)C)c2ncccn2)cc1,-1.86%
17,CC(=O)S[C@H](C(=O)N[C@H]1Cc2ccccc2[C@H]2CCC[C@@H](C(=O)O)N2C1=O)C(C)C,3.71%
18,FC1(F)C(F)(F)C(F)(F)C2(F)C(F)(C1(F)F)C(F)(F)C(F)(F)C1(F)C(F)(F)C(F)(F)C(F)(F)C(F)(F)C12F (stereo not given),2.3%
19,C1=COCCC1,-4.67%
20,CCN(CC)CC(=O)OCC(=O)[C@@]1(O)CC[C@H]2[C@@H]3CCC4=CC(=O)CC[C@]4(C)[C@H]3[C@@H](O)C[C@@]21C,2.87%
